The source of these data is the supplement of paper PMC6555819.

Common to all, as to test: PBM binding z-score (relative to random genomic background probes); higher = stronger binding; sequences stand for … in GC…GCGATTGACAGCGTAGAATGAAGG
The test system of assay [1] is RARb homodimer (NR concentration 270 nM). The method, boiled down:
(§1)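 Antibodies against each partner of ligand-free nuclear receptor dimers (one per run) detected binding on custom Agilent 4×180K protein-binding microarrays after 1 h incubation. The double-stranded probes had 34-nt variable regions carrying direct-repeat seeds, single-nucleotide variants, half-site ablations and random human genomic background sequences. Binding z-scores, from regression-normalized fluorescence, use the random background probes as reference.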

For assay [2], the system named is RARg:RXRa (NR concentration 270 nM, RXRa partner concentration 90 nM). The method, boiled down:
as §1

The test system of assay [3] is RARg homodimer (NR concentration 270 nM). The method, boiled down: as §1
Assay [4] has as its system RXRa DBDmut IVT, anti-RXR (DBD mutation: RXRa K156A/R161A, NR concentration 90 nM). The method, boiled down:
as §1

Assay [5] concerns RXRa homodimer (NR concentration 180 nM). The method, boiled down:
as §1

The subject of assay [6] is THRa:RXRa (NR concentration 90 nM, RXRa partner concentration 90 nM). The method, boiled down:
as §1

Assay [7] has as its system THRa homodimer (NR concentration 90 nM). The method, boiled down:
as §1

The test system of assay [8] is VDR homodimer (NR concentration 270 nM). A digest of the protocol:
as §1

Consider CCTCGGAGGACAGAAAGTCAGAGCTGTCCGCTTT, for which the PBM binding z-score in assay [1] was -0.167; in assay [2], -0.265; in assay [3] it was 0.0547; in assay [4] it was -0.146; in assay [5], -0.788; in assay [6], -0.441. Further, the PBM binding z-score is -0.747 in assay [7] and -0.657 in assay [8].
With CCTCGGAGGACAACAGGAGGTCCGAGCTGCCAGA, the PBM binding z-score in assay [1] is 0.279; in assay [2], 0.372; in assay [3], 0.854; in assay [4], -0.16; in assay [5], -0.455; in assay [6] it was 0.4. The PBM binding z-score in assay [7] was -0.324; in assay [8], -0.197.
Turning to GCTAGCAGGCCATTTGGGTCGCTCAATGACGGGC, the PBM binding z-score in assay [1] was -0.128; in assay [2], -0.381; in assay [3], -0.146; in assay [4] it was -0.286; in assay [5] it was -0.42; in assay [6], -0.00184. Moreover, the PBM binding z-score in assay [7] is -0.914; in assay [8] it was -0.635.
Turning to CCTACTGGGCCATCAGCTCATTGATATCAACGTT, the PBM binding z-score in assay [1] is -0.431; in assay [2], -0.217; in assay [3], 0.0511; in assay [4], -0.384; in assay [5], -0.717; in assay [6], -0.526. Further, the PBM binding z-score in assay [7] is -0.399; in assay [8] it was -0.517.
On to CCAGACAGGTGAGAAGTTAACTCAGCCTCGATTA, for which the PBM binding z-score was 0.312 in assay [1]; 0.26 in assay [2]; 0.42 in assay [3]; 0.268 in assay [4]; 0.0935 in assay [5]; 0.0119 in assay [6]. In addition, the figures for the PBM binding z-score in assay [7] and in assay [8] were -0.003 and -0.158, respectively.
CTCGAAAGGACGTGCTCAGGTGAGTATACCAAAC: the PBM binding z-score was 0.589 in assay [1]; 0.291 in assay [2]; 0.547 in assay [3]; 0.19 in assay [4]; -0.118 in assay [5]; 1.17 in assay [6]. Moreover, the PBM binding z-score was 0.542 in assay [7] and -0.391 in assay [8].
As for GCTCGGAGTACAAGGTCAGAGCTTTGTCCGTAGA, the PBM binding z-score in assay [1] was determined as 2.65; in assay [2] it was 2.42; in assay [3], 2.48; in assay [4], 1.1; in assay [5] it was 2.11; in assay [6] it was 2.63. Also, the PBM binding z-score in assay [7] worked out at 1.23; in assay [8], 0.858.
For the sequence AATACAGCGTCATCGTAGGCCAGAGTACGCACAG, the PBM binding z-score is -0.094 in assay [1]; -0.121 in assay [2]; 0.174 in assay [3]; -0.495 in assay [4]; -0.0638 in assay [5]; 0.55 in assay [6]. Further, the PBM binding z-score was -0.659 in assay [7] and -0.00282 in assay [8].
TCTAGTTGGTCAAAGTTCACACACTCGAAATGCG: the PBM binding z-score in assay [1] was found to be 4.37; in assay [2], 4.88; in assay [3] it was 4.04; in assay [4] it was 2.68; in assay [5], 4.73; in assay [6], 2.62. Further, the PBM binding z-score is 1.04 in assay [7] and 4.58 in assay [8].
As to GGAACGAGGGCATTCAAGTTGATAGCATGGCGAT, the PBM binding z-score in assay [1] was 0.771; in assay [2] it was 1.04; in assay [3], 1.74; in assay [4], 3.23; in assay [5], 0.697; in assay [6], 3.52. The values for the PBM binding z-score in assay [7] and in assay [8] were -0.291 and 2.77, respectively.
Turning to CCTTACGGATCAAGGTTATAGCACGGGTGGTACG, the PBM binding z-score is 0.857 in assay [1]; 0.538 in assay [2]; 0.518 in assay [3]; -0.178 in assay [4]; 0.793 in assay [5]; 1.16 in assay [6]. The PBM binding z-score in assay [7] was found to be 0.694; in assay [8] it was 0.886.
As for AGTCAAAGTTCACTATGTAACGTAAGATTCAGCT, the PBM binding z-score in assay [1] worked out at 3.66; in assay [2], 4.55; in assay [3] it was 5.44; in assay [4], 4.2; in assay [5] it was 3.68; in assay [6] it was 1.36. Also, the values for the PBM binding z-score in assay [7] and in assay [8] were -0.244 and 3.86, respectively.
As for CCTAGCACGCCAATCTGGGTCACTCAAGGCTTGA, the PBM binding z-score in assay [1] turned out to be 1.94; in assay [2], 0.768; in assay [3], 0.494; in assay [4], 0.349; in assay [5], 0.974; in assay [6], 2.61. Further, the PBM binding z-score in assay [7] is 0.789; in assay [8] it was 0.435.
